The values that follow come from ChEMBL document CHEMBL1201862, “PubChem BioAssay data set” (2004).

Screen size: about 400,000 compounds; about 2,100 (0.53%) were called active. About 14% were inconclusive and are not listed. How the calls were made is not given here. The list comes from a sample in which actives are over-represented; it also holds similar structures and randomly drawn compounds.

Chain of Ataxin-2 (Homo sapiens) (Q99700 whole entry): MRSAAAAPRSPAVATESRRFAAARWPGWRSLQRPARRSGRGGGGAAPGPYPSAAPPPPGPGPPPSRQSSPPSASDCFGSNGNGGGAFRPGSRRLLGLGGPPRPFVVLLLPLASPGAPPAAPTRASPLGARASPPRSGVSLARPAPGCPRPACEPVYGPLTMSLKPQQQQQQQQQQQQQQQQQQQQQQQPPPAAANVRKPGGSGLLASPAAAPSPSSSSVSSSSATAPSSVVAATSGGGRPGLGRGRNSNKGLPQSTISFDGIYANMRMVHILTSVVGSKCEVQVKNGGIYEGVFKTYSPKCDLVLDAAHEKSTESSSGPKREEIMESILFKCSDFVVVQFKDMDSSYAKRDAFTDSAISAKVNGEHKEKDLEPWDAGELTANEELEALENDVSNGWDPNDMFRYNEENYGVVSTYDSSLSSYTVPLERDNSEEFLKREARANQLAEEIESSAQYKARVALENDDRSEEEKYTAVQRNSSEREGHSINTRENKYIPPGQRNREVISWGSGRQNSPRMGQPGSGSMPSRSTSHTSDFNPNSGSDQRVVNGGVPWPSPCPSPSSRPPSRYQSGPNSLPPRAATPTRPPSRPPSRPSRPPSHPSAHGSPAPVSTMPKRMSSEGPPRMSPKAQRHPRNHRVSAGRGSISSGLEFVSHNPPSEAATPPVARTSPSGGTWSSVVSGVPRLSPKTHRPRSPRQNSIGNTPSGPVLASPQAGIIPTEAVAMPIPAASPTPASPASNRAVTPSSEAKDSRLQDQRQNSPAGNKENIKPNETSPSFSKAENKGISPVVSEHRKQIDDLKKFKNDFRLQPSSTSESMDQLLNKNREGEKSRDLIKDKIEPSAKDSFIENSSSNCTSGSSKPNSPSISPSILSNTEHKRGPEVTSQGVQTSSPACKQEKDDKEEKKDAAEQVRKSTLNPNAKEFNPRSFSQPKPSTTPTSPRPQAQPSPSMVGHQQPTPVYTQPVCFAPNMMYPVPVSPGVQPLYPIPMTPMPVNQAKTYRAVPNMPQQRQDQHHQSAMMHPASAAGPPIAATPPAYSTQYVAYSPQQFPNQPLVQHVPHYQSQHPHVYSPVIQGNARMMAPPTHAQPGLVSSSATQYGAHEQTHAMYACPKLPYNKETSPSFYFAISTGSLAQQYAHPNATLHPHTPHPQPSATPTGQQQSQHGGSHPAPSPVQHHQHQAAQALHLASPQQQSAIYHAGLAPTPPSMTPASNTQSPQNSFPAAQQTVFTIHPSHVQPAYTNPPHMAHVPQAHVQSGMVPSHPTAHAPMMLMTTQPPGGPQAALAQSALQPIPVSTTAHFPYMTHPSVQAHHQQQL

This assay addresses Ataxin-2 (Homo sapiens) (UniProt Q99700). The assay can be described thus: qHTS for Inhibitors of ATXN expression. The class given is functional. Background: In qHTS, concentration-response curves come from the screen itself.
As to `Cc1ccccc1-c1nnn(CC(=O)Nc2ccc3c(c2)OCO3)n1`, the Potency entry was “inactive”. As to `CCSc1ccccc1C(=O)Nc1nc(O)c2ccccc2n1`, the Potency entry is “inactive”. For `Cc1c(CC(=O)NCC(=O)N[C@H](Cc2ccccc2)C(=O)O)c(=O)oc2cc(O)ccc12` the value was “inactive”; for `O=C(NCC1CCN(C(=O)c2ccc([N+](=O)[O-])cc2)CC1)c1ccc([N+](=O)[O-])cc1`, “inactive”; for `Cn1nc(-c2ccccn2)nc2c(=O)n(C)c(=O)nc1-2`, 17.8 µM (active). For `CC1(C)Cc2c(C#N)c(NCCO)nc(-c3ccco3)c2CO1` the value was “inactive”. The value for `COc1cc(C(=O)OCc2ccc(C)cc2)cc(NC(=O)c2cccs2)c1OC` was “inactive”; that for `Cc1ccc([C@H]2C[C@@H](O)[C@H](n3cc(-c4ccc(F)cc4)nn3)CN2C(=O)C2CCCCC2)cc1` was 22.4 µM (active); that for `COCc1cc(C)nc2sc(C(=O)Nc3cccc(OC)c3)c(N)c12` was “inactive”. For `N#CC(C(=O)NCc1ccccc1)c1nc2ccccc2nc1N1CCCC1` (stereo not given), the Potency entry was “inactive”. Take `Cc1ccc(NC(=O)COC(=O)[C@H](C)N2C(=O)C3CC=CCC3C2=O)cc1S(=O)(=O)N(C)C` (stereo not given in full): the Potency result was “inactive”.

In the case of `COc1ccc(N2C(=O)CC(Nc3ccc(C(=O)O)cc3)C2=O)cc1OC` (stereo not given), the Potency result is “inactive”. For `CC(C)C(=O)Nc1ccc(S(=O)(=O)Nc2nccc(/C=C/c3ccccc3)n2)cc1` the value was “inactive”; for `CNC(=O)c1c(NC(=O)c2ccc(S(=O)(=O)N3CCCC(C)C3)cc2)sc2c1CCC2` (stereo not given), “inactive”; for `CCCCNC(=O)C[C@@H]1C[C@@]2(C(=O)OC)CCCCC=C2N(CCC2=CCCCC2)C1=O`, 39.8 µM (active).

For `C[C@H](CO)N1C[C@H](C)[C@@H](CN(C)C(=O)Nc2ccc3c(c2)OCO3)Oc2c(NC(=O)Nc3ccc(C(F)(F)F)cc3)cccc2C1=O`, the Potency was 22.4 µM (active). The value for `Cc1cc(Cl)cc(C)c1OCC(=O)NC1CCCCCC1` was “inactive”; that for `CCCCC(=O)Nc1nn(CC)c2nc3c(C)cccc3cc12` was “inactive”. The value for `Cc1cccc2c3c([nH]c12)CCNC3` was “inactive”; that for `COc1ccc(C(=O)O/N=C(\N)Cc2ccc(Cl)c(Cl)c2)cc1OC` was 28.2 µM (active). For `CNCCCOc1ccc(C)cc1OC` the value was “inactive”.

On to `CC(=O)/C=C/n1c(=S)oc2ccccc21`, for which the Potency is 9.47 µM (active). For `O=C(c1ccc(F)cc1)C1CCN(Cc2ccccc2)CC1` the value was “inactive”. The value for `Cc1ccc(NC(=O)CSc2c3c(nc4ccccc24)CCCC3)cc1F` was 35.5 µM (active); that for `CCS(=O)(=O)Nc1cc2c3c(c1)CCC(=O)N3CCC2` was “inactive”; that for `CCOC(=O)CNc1c(-c2ccc(F)cc2)nc2cnccn12` was “inactive”. For `O=C(CN1C(=O)NC2(CCc3ccccc32)C1=O)Nc1ccc(Br)cc1F` (stereo not given) the value was “inactive”; for `CCOC(=O)c1cc2c(=O)n3ccccc3nc2n(Cc2ccco2)/c1=N\C(=O)c1c(F)cccc1Cl`, “inactive”; for `O=C(Nc1nc2c(s1)CN(Cc1ccccc1)CC2)c1c(F)cccc1F`, “inactive”.

Consider `Cc1cc(O)c(C(=O)/C=C/c2c(F)c(F)c(F)c(F)c2F)c(=O)o1`, for which the Potency result was “inactive”. The value for `CCO/C(O)=C(/Sc1nc(-c2ccccc2)cc(-c2ccccc2)c1C#N)C(C)=O` was “inactive”. The value for `CCc1cccc2sc(N3CCN(C(=O)c4ccc([N+](=O)[O-])o4)CC3)nc12` was 39.8 µM (active); that for `COCCN(CCOC)C(=O)c1cc2c(=O)n3ccccc3nc2s1` was “inactive”. The value for `COc1cc(/C=C/c2ccc3cccc(O)c3n2)ccc1O` was “inactive”.

`CSCCC(NC(=O)COc1ccccc1)C(=O)N(C)Cc1ccc(Cl)cc1Cl` (stereo not given): the Potency entry is “inactive”. The value for `O=C(C#Cc1ccccc1)c1cccc([N+](=O)[O-])c1` was 17.8 µM (active). For `COc1ccc(CNc2nc3ccccc3n2C(C)C)cc1` the value was “inactive”; for `O=C(CCN1Cc2ccccc2C1)c1ccc2c(c1)OCCO2`, 25.1 µM (active). For `c1ccc(C2=NN(c3ccccc3)C(c3ccco3)C2)cc1` (stereo not given) the value was “inactive”; for `CCOC(=O)c1cc(C#N)c(Nc2ccccc2OC)nc1C(F)(F)F`, “inactive”.

As for `CN(C)CCCN1c2ccc3ccccc3c2Sc2cccc(Cl)c21`, the Potency is 37.7 µM (active). For `N#Cc1nc(-c2cccc3ccccc23)oc1NCC1CCCO1` (stereo not given) the value was “inactive”; for `CCN(CC)c1ccc(/C=C/c2ccc3ccc(OC)cc3[n+]2CC)cc1`, 2.82 µM (active). For `CC(C)N1CCN(CC2COc3ccccc3O2)CC1` (stereo not given) the value was “inactive”; for `CC(C)N=C(S)NN=C1c2ccccc2-c2ccccc21`, “inactive”. For `Cc1ccc(N2C(=O)/C(=C\Nn3cnnc3)c3ccccc3C2=O)cc1` the value was “inactive”; for `COc1ccc(C2CC(c3ccccc3)=NN2c2ccc(S(N)(=O)=O)cc2)cc1` (stereo not given), “inactive”; for `CCC(C)[C@H]1CN=C(S)N1CCc1cc(C(F)(F)F)cc(C(F)(F)F)c1` (stereo not given in full), 35.5 µM (active). Consider `COc1ccc(-c2csc(NC(=O)CSc3n[nH]c(N)n3)n2)cc1`, for which the Potency result is “inactive”. The value for `COc1ccc(NC(=O)CSc2ccc3c4c(cccc24)C(=O)c2ccccc2-3)cc1` was 22.4 µM (active); that for `COc1ccc(CCN2C(=O)CS/C2=N/NC(=O)c2ccccc2F)cc1OC` was “inactive”. For `CCOC(=O)c1c(N)n(-c2ccc(CC)cc2)c2nc3ccccc3nc12` the value was “inactive”; for `C/C(=N\NC(=S)NCCc1ccccc1)c1ccc(Cl)cc1Cl`, “inactive”; for `Cc1noc(C)c1CSCC(=O)Nc1ccc(S(C)(=O)=O)cc1`, “inactive”. For `COc1cccc(OC)c1-c1nn2c(-c3cc(-c4ccccc4)[nH]n3)nnc2s1` the value was 31.6 µM (active).

Take `CC(C)OC(=O)c1sc2nc(-c3ccccc3)ccc2c1N`: the Potency result was “inactive”. The value for `CCOC(=O)CSc1nnc2n(-c3ccccc3)c(=O)c3c4c(sc3n12)CC(C(C)(C)C)CC4` (stereo not given) was 35.5 µM (active); that for `CC(=O)Nc1ccc(NC(=O)/C=C/c2ccc3c(c2)OCO3)cc1` was “inactive”. The value for `N#Cc1c(N)n(-c2ccc(C(=O)O)cc2)c2nc3ccccc3nc12` was “inactive”; that for `Cc1ccc(CN2C(=O)CC(c3ccc(Cl)cc3)c3c(C)nn(-c4nc(C)cc(C)n4)c32)cc1` (stereo not given) was 39.8 µM (active). Turning to `COc1cccc(/C=C/C(=O)Nc2cccc(C(C)=O)c2)c1OC`, the Potency entry was “inactive”. For `COc1cccc(OC)c1C(=O)Nc1ccc(Br)c(C(=O)c2ccccc2)c1` the value was “inactive”; for `CCCCCOc1ccc(Br)cc1CSC(=N)N`, 35.5 µM (active); for `COc1ccc(-c2nc3cnccn3c2NCc2ccccc2)cc1SC1CCCCC1`, “inactive”. As for `C=C(C)CN=C(S)NN=C1c2ccccc2-c2ccccc21`, the Potency entry was “inactive”. For `Oc1cc(NC2CCCCC2)nc(O)n1` the value was “inactive”; for `CN(CC(=O)Nc1c(Cl)cccc1Cl)C(=O)C1CC(=O)N(Cc2ccccc2)C1` (stereo not given), “inactive”. For `O=C(c1cccc(Cl)c1)N(Cc1ccco1)C1CCS(=O)(=O)C1` (stereo not given), the Potency result was “inactive”. For `CCCCN(C)C(=O)c1ccc2c(c1)N(Cc1cccc(F)c1)C(=O)c1ccccc1S2` the value was 25.1 µM (active); for `COc1c2ccccc2nc2ccccc12`, “inactive”. The value for `CCc1nccn1C(=O)c1cnn2c(C(F)F)cc(-c3ccc(C)cc3)nc12` was 31.6 µM (active). For `Cc1ccc2cc(CN(Cc3ccc(F)cc3)Cc3nnnn3C3CCCC3)c(O)nc2c1` the value was 39.8 µM (active); for `Cc1ccc(NNC2=C3N=NN=C3C=CC2=O)cc1`, 44.7 µM (active).

For `CN1CCN(C2=C(Cl)C(=O)c3ccccc3C2=O)CC1`, the Potency is 16.8 µM (active). `O=C(CCl)Nc1cccc2ncccc12`: the Potency is 31.6 µM (active). The value for `CC(=O)c1sc2nc(-c3ccc(C)cc3)c3c(c2c1N)CCCC3` was “inactive”; that for `CCCCc1c(-c2ccc(Cl)cc2)ncn1CCc1ccccc1OC` was 39.8 µM (active).

Regarding `CN(C)CCCN(C(=O)c1ccco1)c1nc2ccc(Cl)cc2s1`, the Potency is 39.8 µM (active). For `CCOC(=O)c1cc2c(=O)n3ccccc3nc2n(C(C)C)/c1=N\C(=O)c1c(-c2c(F)cccc2Cl)noc1C`, the Potency entry was “inactive”. The value for `Cc1nn2c(NC(C)C)c3c(nc2c1-c1ccccc1)CCC3` was “inactive”; that for `COc1ccc2nc(Nc3ccccc3)sc2c1` was “inactive”; that for `O=c1cc(CSc2nc(O)c3ccccc3n2)c2ccc(O)cc2o1` was “inactive”. For `OCC1(CCc2ccccc2)CCN(Cc2cccn2-c2cccnc2)CC1` the value was “inactive”; for `CCN(CC)C(=O)CN1C(=O)c2cccc3cccc1c23`, “inactive”. `CSc1ccc(C2c3c(-c4ccccc4O)n[nH]c3C(=O)N2Cc2ccncc2)cc1` (stereo not given): the Potency is 22.4 µM (active). Take `COc1cccc2sc3ccc(NCc4ccc5c(c4)OCO5)cc3c(=O)c12`: the Potency entry was “inactive”. For the compound `CCCCCNCC(=O)Nc1cccc(C(=O)Nc2cccc(C(F)(F)F)c2)c1`, the Potency was 26.7 µM (active). The value for `Clc1nc(N2CCOCC2)ncc1Br` was “inactive”; that for `Cc1oc(-c2ccccc2F)nc1C[S+]([O-])CC(=O)NCc1ccc(F)cc1` (stereo not given) was “inactive”; that for `CC(=O)Nc1ccc(N2C(=O)c3cccc4c(O)ccc(c34)C2=O)cc1` was “inactive”. For `O=C1OCCN1C(=O)[C@H]1[C@H](c2ccc(Cl)cc2)C(c2cccc(Cl)c2)=NN1c1ccc(Br)cc1` the value was “inactive”; for `c1ccc(COc2ccccc2CNC23CC4CC(CC(C4)C2)C3)cc1`, 20 µM (active); for `COCCCN=C(S)NCCNc1nc2c(C)c(C)ccc2cc1C#N`, “inactive”.

On to `C=CCn1c(=N)c(C(=O)NCCCOC)cc2c(=O)n3cccc(C)c3nc21`, for which the Potency entry was “inactive”. For `O=C(CCCCCn1c(=S)[nH]c2ccc(N3CCOCC3)cc2c1=O)NCc1ccccc1Cl` the value was “inactive”.
